Experimental findings from the supplement of paper PMC6555819 are described below.

What all share (experiment): PBM binding z-score (relative to random genomic background probes); higher = stronger binding; sequences stand for … in GC…GCGATTGACAGCGTAGAATGAAGG
For experiment [1], the system named is FXR:RXRa (NR concentration 270 nM, RXRa partner concentration 90 nM). An outline of the steps:
(§1)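 Custom Agilent 4×180K protein-binding microarrays carried double-stranded probes, each with a 34-nt variable region. These regions held direct-repeat seeds, single-nucleotide variants, half-site ablations and random human genomic background sequences. Ligand-free nuclear receptor dimers were incubated on the arrays for 1 h, antibodies against each partner (one per run) detected binding, and scanned fluorescence was regression-normalized. Binding z-scores take the random background probes as reference.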

For experiment [2], the system named is LXRa:RXRa (NR concentration 270 nM, RXRa partner concentration 90 nM). An outline of the steps:
as §1

Experiment [3] relates to LXRa homodimer (NR concentration 270 nM). Put shortly: as §1
In experiment [4] the test system is LXRb:RXRa (NR concentration 270 nM, RXRa partner concentration 90 nM). Put shortly:
as §1

Experiment [5] deals with LXRb homodimer (NR concentration 270 nM). Put shortly:
as §1

Experiment [6] concerns PPARa:RXRa (NR concentration 270 nM, RXRa partner concentration 90 nM). An outline of the steps: as §1
In experiment [7] the test system is PPARg:RXRa (NR concentration 180 nM, RXRa partner concentration 90 nM). Put shortly: as §1
The test system of experiment [8] is PPARg:RXRa 270nM:90nM, anti-RXR (NR concentration 270 nM, RXRa partner concentration 90 nM). An outline of the steps: as §1
Experiment [9] deals with PPARg:RXRa 30nM:10nM, anti-RXR (NR concentration 30 nM, RXRa partner concentration 10 nM). Put shortly:
as §1

For experiment [10], the system named is PPARg:RXRa 90nM:30nM, anti-RXR (NR concentration 90 nM, RXRa partner concentration 30 nM). An outline of the steps: as §1
Experiment [11] deals with PPARg:RXRa DBDmut IVT, anti-RXR (DBD mutation: RXRa K156A/R161A, NR concentration 270 nM, RXRa partner concentration 90 nM). An outline of the steps:
as §1

Experiment [12] relates to PPARg:RXRa IVT, anti-PPARg (NR concentration 270 nM, RXRa partner concentration 90 nM). An outline of the steps: as §1
Experiment [13] has as its system PPARg DBDmut:RXRa IVT, anti-PPARg (DBD mutation: PPARg1 K132A/R137A, NR concentration 270 nM, RXRa partner concentration 90 nM). Put shortly: as §1
For experiment [14], the system named is PPARg DBDmut IVT, anti-PPARg (DBD mutation: PPARg1 K132A/R137A, NR concentration 270 nM). Put shortly: as §1
Experiment [15] deals with PPARg homodimer (NR concentration 180 nM). An outline of the steps:
as §1

In experiment [16] the test system is PXR:RXRa (NR concentration 270 nM, RXRa partner concentration 90 nM). Put shortly:
as §1

Experiment [17] has as its system PXR homodimer (NR concentration 270 nM). An outline of the steps:
as §1

In experiment [18] the test system is RARa:RXR (NR concentration 270 nM, RXRa partner concentration 90 nM). Put shortly:
as §1

For experiment [19], the system named is RARa homodimer (NR concentration 270 nM). An outline of the steps:
as §1

The test system of experiment [20] is RARb:RXRa (NR concentration 270 nM, RXRa partner concentration 90 nM). Put shortly:
as §1

In the case of TCTTGTATATCAGCAGGTTAAGAAAGCTGGCCAA, the PBM binding z-score in [1] is 0.775; in [2], 0.883; in [3], 0.29; in [4] it was 1.03; in [5] it was 0.727; in [6], 0.972. The PBM binding z-score in experiment [7] is -0.165; in [8] it was 1.63; in experiment [9], 3.19; in experiment [10] it was 2.42; in experiment [11], 2.07; in [12] it was 0.6. In addition, the PBM binding z-score in experiment [13] was 0.115; in experiment [14], 0.41; in experiment [15] it was 0.718; in experiment [16], 0.584; in experiment [17] it was 0.0851; in [18] it was 0.998. For the same sequence, the PBM binding z-score was 0.982 in experiment [19] and 0.687 in experiment [20].
On to CCTCGGAGGCCAACAGGAGGTCAGAGCTGCCAGA, for which the PBM binding z-score in experiment [1] was 1.54; in [2] it was 2.49; in [3] it was 1.48; in experiment [4], 1.58; in [5] it was -0.663; in [6], 2.29. Besides, the PBM binding z-score is 0.0544 in experiment [7]; 0.339 in [8]; -0.921 in experiment [9]; -0.26 in [10]; -0.0138 in experiment [11]; 0.518 in experiment [12]. Also, the PBM binding z-score is -0.818 in [13]; -1.87 in experiment [14]; 1.58 in [15]; 2.35 in experiment [16]; 0.122 in [17]; 2.83 in experiment [18]. The PBM binding z-score in [19] came out at 0.23; in experiment [20] it was 2.98.
In the case of AGTCAAAGCTCACTAGGTAACGTAAGATTCAGCT, the PBM binding z-score in experiment [1] was -0.693; in experiment [2] it was -0.67; in [3], -0.464; in [4], -0.615; in experiment [5], -0.437; in [6] it was 0.637. Moreover, the PBM binding z-score in experiment [7] was 0.855; in [8] it was 0.165; in experiment [9] it was 0.0714; in [10], -0.118; in [11] it was 1.92; in [12] it was 2.79. In addition, the PBM binding z-score was 0.267 in experiment [13]; -0.313 in experiment [14]; -0.462 in experiment [15]; -0.363 in experiment [16]; -0.294 in experiment [17]; -0.364 in experiment [18]. The results for the PBM binding z-score in [19] and in experiment [20] were -0.0387 and -0.0625, respectively.
As to ATATGTATGTTATCGGGTCATTCAGTTTGCGCAT, the PBM binding z-score amounted to 1.97 in experiment [1]; 2.23 in experiment [2]; 0.86 in [3]; 2.38 in experiment [4]; 1.09 in experiment [5]; 3.32 in experiment [6]. The PBM binding z-score in [7] was determined as 2.67; in experiment [8] it was 2.71; in experiment [9] it was 0.938; in experiment [10], 2.09; in [11], 4.28; in [12], 4.3. Besides, the PBM binding z-score in [13] came to 1.17; in [14] it was 1.83; in experiment [15] it was 1.39; in [16], 3.37; in experiment [17], 6.74; in [18] it was 2.59. Also, the PBM binding z-score in [19] is 1.05; in experiment [20], 1.98.
In the case of ACTCGCAGGACAAAGGTCAGAGCTACGCCAGTGA, the PBM binding z-score stood at 3.77 in experiment [1]; 4.15 in experiment [2]; 1.13 in experiment [3]; 3.23 in experiment [4]; 0.178 in experiment [5]; 4.75 in experiment [6]. In addition, the PBM binding z-score came out at 7.12 in [7]; 6.87 in [8]; 5.49 in [9]; 6.99 in [10]; 0.731 in experiment [11]; 2.9 in experiment [12]. Besides, the PBM binding z-score in experiment [13] is 0.371; in experiment [14], -0.29; in [15] it was 1.88; in [16], 3.6; in [17], 0.075; in experiment [18], 4.72. Besides, the results for the PBM binding z-score in experiment [19] and in [20] were 0.499 and 4.29, respectively.
On to ACTTTTAGTTGAGACGAGGGCAACCGATAGGTTG, for which the PBM binding z-score in experiment [1] was 0.762; in experiment [2] it was 0.517; in [3], -0.32; in experiment [4], 0.176; in experiment [5], 0.689; in [6], 0.546. Further, the PBM binding z-score in [7] is 0.448; in experiment [8], 0.362; in experiment [9] it was 0.289; in [10], 0.332; in [11] it was 0.771; in experiment [12] it was 0.663. For the same sequence, the PBM binding z-score in [13] was found to be 1.4; in experiment [14], 1.16; in [15] it was 0.208; in experiment [16], 1.33; in experiment [17], 0.341; in experiment [18] it was 1.59. The PBM binding z-score in [19] turned out to be 0.167; in experiment [20], 1.24.
CGATCTAGGTCAAGGACAGTGAATCTCCGCACGC: the PBM binding z-score is 3.25 in experiment [1]; 2.07 in experiment [2]; 0.0913 in experiment [3]; 1.3 in experiment [4]; -0.135 in [5]; 4.43 in experiment [6]. The PBM binding z-score was 7.27 in experiment [7]; 5.87 in experiment [8]; 3.68 in experiment [9]; 5.55 in experiment [10]; 7.91 in experiment [11]; 8.16 in [12]. Moreover, the PBM binding z-score worked out at 4.56 in experiment [13]; 2.13 in [14]; 2.28 in [15]; 0.815 in experiment [16]; 0.057 in [17]; 2.01 in experiment [18]. Moreover, the PBM binding z-score in experiment [19] was 0.269; in experiment [20], 3.87.
